# Rab9 prom act = activators of Rab9 promoter; Huh7 Rab9 promoter-luciferase reporter, luminescence, 24 h; 320,000 tested, 2.8% active; Potency, µM (doses to about 9.22 µM), for inactives: at the top dose activation, negative = inhibition, most hits filed as activators; note: % of control where 0% means no effect; nearly all actives have a fitted effect of over 60% in size
#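 Luminescence from Amplite-detected luciferase (10 minutes, ambient) reports Rab9 promoter activation. Before that, stable Rab9-luciferase Huh7 cells (1500/well, reduced-serum OP-MEM I plus 10% FBS) were exposed to compound for 24 hours at 37C.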
# SMN2 splice enh = enhancers of SMN2 splice variant expression; HEK293 SMN2-luciferase splicing reporter, luminescence, 30-36 h; Potency, µM (series often up to 46.1 µM), inactives show at the top dose activity change, positive = activation, usual class: activators; 210,000 tested, 2.8% active; AID 1458; note: % of control where 0% means no effect; nearly all actives have a fitted effect of over 55% in size
#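 HEK293 cells carry an SMN2 […]–luciferase reporter in which exon 7 inclusion puts luciferase in frame. Cells were plated 10-12 h before compound addition, then incubated 30-36 h at 37C. ONE-Glo luminescence was read; sodium butyrate at 4.5 mM final served as control.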
# FLuc counter = inhibits or activates purified firefly luciferase, miR-21 counter-screen. P08659. Potency, µM (titrated, usually from 57.5 µM), for the others: at the highest dose activity change, negative = inhibition, hits mostly inhibitors. 360,000 tested, 6.9% active. purified FLuc, Km substrates, luminescence inhibition;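 note: plate controls were vehicle for no effect and reference inhibitor for full effect; nearly all actives have a fitted effect of over 55% in size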
# Target sequence (P08659 whole entry, looked up): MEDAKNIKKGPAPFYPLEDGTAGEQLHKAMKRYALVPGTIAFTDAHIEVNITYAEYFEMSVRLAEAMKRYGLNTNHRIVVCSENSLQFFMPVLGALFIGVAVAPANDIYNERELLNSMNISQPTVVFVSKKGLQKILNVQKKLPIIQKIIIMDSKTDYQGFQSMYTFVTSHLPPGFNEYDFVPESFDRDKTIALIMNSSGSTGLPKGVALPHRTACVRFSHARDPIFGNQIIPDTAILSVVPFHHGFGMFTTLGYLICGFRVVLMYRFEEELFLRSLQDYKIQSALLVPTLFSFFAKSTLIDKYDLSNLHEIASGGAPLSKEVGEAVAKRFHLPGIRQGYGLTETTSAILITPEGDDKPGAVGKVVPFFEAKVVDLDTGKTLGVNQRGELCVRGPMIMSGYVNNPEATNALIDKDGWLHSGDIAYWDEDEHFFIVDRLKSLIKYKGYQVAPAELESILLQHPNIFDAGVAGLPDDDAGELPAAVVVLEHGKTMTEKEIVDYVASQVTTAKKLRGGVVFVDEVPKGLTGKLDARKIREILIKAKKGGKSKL
#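 Purified P. pyralis luciferase (10nM final) with 10uM D-luciferin and 10uM ATP (Km levels) in 50mM Tris acetate pH 7.5, 10mM Mg acetate, 0.01% Tween-20, 0.05% BSA; qHTS 6-point titration, ~60 µM downward; luminescence read.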
# KinaseGlo FLuc = blocks Kinase-Glo luciferase, a counter-screen artifact. Kinase-Glo luciferase, ATP luminescence, 8 min. 200,000 tested, 0.28% active. Potency, µM (highest dose often 38.3 µM), for the others: at the top dose activity change, negative = inhibition, most hits filed as inhibitors. Q27757; note: % is set by controls: 0 for no effect and ±100 for the full control effect; nearly all actives have a fitted effect of over 60% in size
#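 Recombinant Kinase-Glo luciferase, 10 uM ATP (linear range), luciferin; imidazole pH 7.2 / KCl / MgCl2 / Tween / BSA buffer; 8 min RT; luminescence.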
# ELG1 genotoxic = genotoxicity induction in ELG1-luciferase HEK293T cells; Potency, µM (highest dose often 46 µM), for the others: at the highest dose activity change, positive = activation, usual class: activators; HEK293T ELG1-luciferase reporter, luminescence, 16 h; 330,000 tested, 1.3% active; AID 504466; note: % of control where 0% means no effect; nearly all actives have a fitted effect of over 60% in size
#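 Genotoxicity was scored as increased ELG1-luciferase reporter signal, measured by ONE-Glo luminescence (30 min, room temperature). Compound or vehicle exposure of the HEK293T reporter cells lasted 16 hr at 37°C.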
# NPC1 prom act = activators of NPC1 promoter | Huh7 NPC1 promoter luciferase reporter, 24 h | Potency, µM (series often up to 9.22 µM), inactives show top-dose activation, actives largely listed as activators | 320,000 tested, 2.4% active; note: % of control where 0% means no effect; nearly all actives have a fitted effect of over 60% in size
#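 NPC1 promoter–luciferase Huh7 cells; 24 h compound; luminescence.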
# Active calls of the source: *; ? = inconclusive; · = no result given; [ ] = dose if it differs, or a comment. Sampled rows, rich in hits. Any-hit rate of the full collection: about 7.3%. Calls come from the whole dose curve; as a rule, active = well fitted curve in the direction sought with a large enough effect; inconclusive = small, poorly fitted or top-dose-only effect, or another doubt; inactive = no such curve, though single readings can be large; an effect the other way counts as inactive or inconclusive. Potency is the fitted concentration of half-maximal effect.
SMILES,Rab9 prom act,SMN2 splice enh,FLuc counter,KinaseGlo FLuc,ELG1 genotoxic,NPC1 prom act
O=C(/C=C/c1ccccc1Cl)Nc1cccc(O)c1,?,?,1.1µM*,-23%,?,?
O=c1cnc2cnc(N3CCOCC3)nc2n1C[C@H]1CCCO1,·,-6%,·,-2%,·,·
Cc1ccc(/C=C/c2nc3ccccc3n2S(=O)(=O)c2cccc(Cl)c2)cc1,·,·,0.67µM*,·,·,·
COc1ccc(NC(=O)CN2C(=O)NC3(CCCC3)C2=O)cc1,5%,·,-1%,·,6%,?
Cc1ccc2nc(NC(=O)CSc3cc(C)[nH]c(=O)n3)sc2c1,·,·,-22%,·,·,·
CCOc1ccc(NC(=O)c2ccc(CC)s2)c([N+](=O)[O-])c1,2.2µM*,·,-5%,-4%,?,?
CC(=O)N1N=C(c2ccccc2)CC1c1cn(C)c2ccccc12 (configuration not stated),-5%,14%,19µM*,0%,?,-1%
Cc1cccc(OCC(=O)N2CCC(c3ccccc3)C2)c1 (configuration not stated),2.8µM*,16µM*,13µM*,1%,21µM*,3.2µM*
CC(=O)c1ccc(N2CCN(C(=O)C3CCN(S(=O)(=O)c4cccc5nonc45)CC3)CC2)cc1,·,·,1%,·,·,·
COCOc1ccccc1C(=O)/C=C/c1ccccc1,·,-1%,·,-1%,·,·
C=CCc1ccc(OCc2ccc(C(=O)O)o2)c(OC)c1,?,·,4.8µM*,·,?,?
C[C@H]1CCC(=O)N(CCSc2ccc(Br)cc2)CC1,?,·,?,·,10%,10%
Cc1nn(-c2ccccc2)c(Cl)c1/C=N/NC(=O)c1ccn[nH]1,1.1µM*,·,0.76µM*,·,8.2µM*,0.22µM*
O=c1c2ccccc2nc(COc2ccccc2)n1/N=C/c1ccc(O)cc1O,-3%,·,17µM*,·,-3%,-3%
O=C(Nc1ccncc1)Nc1cccc(Cl)c1Cl,-2%,·,?,·,-2%,1%
N#CCc1nc(CSc2nc3ccccc3s2)cs1,?,25%,?,-10%,18µM*,29%
O=C(O/N=C1\CCCc2ccccc21)c1cccc(Cl)c1,-9%,-1%,3µM*,-10%,-2%,0%
COc1cc(Cl)ccc1OCc1cc(C(=O)N(C)CC2CCCCO2)no1 (configuration not stated),4µM*,·,19µM*,·,?,3.5µM*
CC1(C)OC[C@@H]2O[C@H](n3cnc4c(N)nc(Cl)nc43)[C@@H](OS(C)(=O)=O)[C@@H]2O1,·,1%[9.22 µM],·,-1%[7.66 µM],·,·
O=C(Cn1c(=O)c2cc(Cl)ccc2n2nncc12)Nc1ccccc1,·,-2%,-7%,·,·,·
COc1ccc(-n2ncc3c(NC(C)C)ncnc32)cc1,0.32µM*,2.8µM*,1.3µM*,-3%,?,0.28µM*
O=C(Nc1ccc2cccnc2c1)c1ccc(Br)cc1,7%,·,19µM*,·,10%,16%
c1ccc(OCCSc2nnnn2C2CCCCC2)cc1,1µM*,11µM*,2.1µM*,0%,?,0.56µM*
CC(C)CC(=O)Nc1cccc(-c2cn3cccnc3n2)c1,·,·,24µM*,·,·,·
CCC(=O)OCC(=O)[C@@]1(OC(=O)CC)[C@@H](C)C[C@@H]2[C@H]3CCC4=CC(=O)C=C[C@]4(C)[C@@]3(F)[C@@H](O)C[C@@]21C,·,·,·,2%[39.9 µM],·,·
SMILES,Rab9 prom act,SMN2 splice enh,FLuc counter,KinaseGlo FLuc,ELG1 genotoxic,NPC1 prom act
Cc1cccc(NC(=O)c2ccc(OC3CSC3)cc2)c1,4µM*,18µM*,1.9µM*,?,10µM*,2.5µM*
O=C(CN1C(=O)COc2ccc(S(=O)(=O)N3CCOCC3)cc21)N1CCN(c2cccc(C(F)(F)F)c2)CC1,·,3%,3%,·,·,·
COC(=O)c1ccc(CSc2nnc(N)s2)cc1,?,7%,?,1%,30%,?
O=C(O)c1sccc1Oc1ccc(NS(=O)(=O)c2cccc(F)c2)cc1,-16%,·,1%,·,1%,0%
Cc1cc(CN(C)C(=O)c2ccc3nc(Cc4ccccc4F)oc3c2)on1,3.2µM*,·,?,·,-3%,2.8µM*
Cc1ccc(C(=O)N/N=c2\sc3ccccc3n2C)cc1,13%,9%,21µM*,-5%,0%,20%
Cc1cccc(NS(=O)(=O)c2ccc3c(c2)OCCO3)c1,-1%,14µM*,4%,-3%,-7%,-1%
NCC1OC(n2cnc3c(=O)[nH]c(N)nc32)C(O)C1O (configuration not stated),·,2%,·,-1%,·,·
CC(CNC(=O)c1ccc2nc(CCc3ccccc3)oc2c1)c1ccccc1 (configuration not stated),·,·,-6%,·,·,·
O=C(/C=C/c1ccccc1)NC(=S)Nc1ncccn1,0%,·,17µM*,·,4%,1%
Cc1ccc(F)cc1NC(=O)CCc1c(C)nn(-c2ccc(N3CCOCC3)nn2)c1C,·,·,-15%,·,·,·
Cc1c(S(=O)(=O)Nc2ccc3c(c2)OCCO3)c(=O)n(C)c(=O)n1C,6%,-28%,-1%,-1%,-1%,6%
Cc1cc(Cc2cc(Cc3cc(C)cc(C(C)(C)C)c3O)c(C)cc2C)c(O)c(C(C)(C)C)c1,·,4%[9.22 µM],·,1%[7.66 µM],·,·
COc1cccc(-c2nc(N3CCCC3)c3ccccc3n2)c1O,-3%,·,15µM*,·,-5%,1%
C[C@H]1NC(=O)NC1=O,·,6%[20.6 µM],·,2%[17.1 µM],·,·
O=C(/C=C/N1CCOCC1)c1coc2ccccc12,1.4µM*,·,9.5µM*,-8%,?,1.6µM*
CCn1nc(-c2ccccc2)c(-c2ccccc2)c(C(=O)Nc2ccccc2C(N)=O)c1=O,·,2%,-14%,·,·,·
Cc1ccn2cc(-c3ccc(S(=O)(=O)N4CCOCC4)cc3)nc2c1,?,8%,?,0%,7%,?
CC(=O)c1cccc(NC(=S)NC(=O)c2ccc(C)cc2)c1,1.4µM*,11µM*,11µM*,4%,?,3.2µM*
Cc1ccc(NC(=O)c2ccn(C)n2)c(Br)c1,3.2µM*,2µM*,6µM*,?,5.2µM*,?
COc1ccccc1CNC(=O)C1CCN(S(=O)(=O)c2ccc3c(ccn3C)c2)CC1,·,·,4%,·,·,·
COCCNC(=O)CCn1c(=O)c2cc(OC)c(OC)cc2n(CC(=O)Nc2ccccc2OC)c1=O,·,-12%,0%,·,·,·
O=C(CCn1c(=O)c2sccc2n(Cc2ccccc2F)c1=O)NCc1ccc2c(c1)OCO2,·,2%,1%,·,·,·
COCCCNC(=O)c1oc2c(c1C)-c1nn(Cc3cccc(Cl)c3)cc1CC2,·,·,-17%,·,·,·
CC(=O)SC1CC2=CC(=O)CC[C@]2(C)C2CC[C@@]3(C)C(CC[C@@]34CCC(=O)O4)C12 (some centres not stated),-31%[46.1 µM],·,·,·,·,-9%[46.1 µM]
O=C1Nc2ccccc2/C1=N\N=C\c1ccc(O)c(O)c1,-15%,·,24µM*,·,?,-5%
Fc1cccc(CNc2ncnc3ccc(-c4ccoc4)cc23)c1,-1%,·,2%,·,·,0%

# Screening data: PubChem BioAssay, National Center for Advancing Translational Sciences (NCATS)
